From PubChem BioAssay (Tox21) come the findings set out here.

Each structure is given as a SMILES string. Unmarked numbers belong to inactive results. Inconclusive results are not listed. Calls of active or inactive are those of the source. Unless noted, the call rests on the fitted dose curve.

Experiment [1] can be described thus: Nuclear factor erythroid 2-related factor 2/antioxidant responsive element (Nrf2/ARE) small molecule agonists: qHTS cell viability counter screen in human keratinocytes (AID 1919968; active means well fitted curve in the direction sought with a large enough effect in the repeat runs; an effect the other way counts as inactive or inconclusive; further: nearly all actives have a fitted effect of over 55% in size). In outline:
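CellTiter-Fluor fluorescence, read 1 h after reagent, gave viability in the same wells as the ARE-luciferase assay. KeratinoSens cells (1,500/well) had 23 h compound exposure at 37 C/5% CO2 following 5 h plating.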

The nature of experiment [2]: Nuclear factor erythroid 2-related factor 2/antioxidant responsive element (Nrf2/ARE) small molecule agonists: luciferase reporter gene qHTS assay in human keratinocytes (AID 1919969). Further: nearly all actives have a fitted effect of over 35% in size. Further: potency means the concentration at half of the fitted maximal effect. A general note: A reporter such as luciferase makes a cellular process visible.
In experiment [3] the target is Gonadotropin-releasing hormone receptor (Homo sapiens) (UniProt P30968). As to the kind of experiment: Human gonadotropin-releasing hormone receptor (GnRHR) small molecule agonists, calcium flux assay in GnRHR-HEK293 cells (AID 1920063). Further: nearly all actives have a fitted effect of over 35% in size. In short, it runs like this: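 Agonist mode: compounds at 15 concentrations, in triplicate, went onto calcium dye-loaded GnRHR-HEK293 cells. Intracellular calcium was then followed as 480/540 nm fluorescence at 1 s intervals over 3 min.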

Experiment [4] deals with KiSS-1 receptor (Homo sapiens) (UniProt Q969F8). As to the kind of experiment: Human kisspeptin (KISS1R) small molecule agonists, calcium flux assay in KISS1R-HEK293 cells (AID 1920064; active means well fitted curve in the direction sought with a large enough effect in the repeat runs; an effect the other way counts as inactive or inconclusive). In outline: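 Agonist mode: intracellular calcium rise tracked at 1 s intervals over 3 min (480/540 nm) immediately after compound addition to dye-loaded KISS1R-HEK293 stable cells. Each compound tested at 15 concentrations in triplicate.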

The nature of experiment [5]: G protein-coupled receptor (GPCR) small molecule agonists, calcium flux assay: HEK293 wild type cell line counter screen (AID 1920065). In outline:
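Calcium flux counter screen: compound added in agonist mode at 15 concentrations in triplicate to dye-loaded parental HEK293 cells. Fluorescence (480/540) read kinetically for 3 min; ATP served as positive control.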
Background: Calcium flux is commonly read through the fluorescence of an indicator in the cells.

The nature of experiment [6]: p53 small molecule agonists, cell-based qHTS assay with human liver microsomes: qHTS cell viability counter screen (AID 1963579). Further: nearly all actives have a fitted effect of over 45% in size. In short, it runs like this: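 Viability of p53RE-bla cells is measured as CellTiter-Glo luminescence following a 16 h, 37 C incubation with compound, liver microsomes from human donors and NADPH.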
Experiment [7] is described as follows: p53 small molecule agonists, cell-based qHTS assay with rat liver microsomes: qHTS cell viability counter screen (AID 1963580). Further: nearly all actives have a fitted effect of over 45% in size. In short, it runs like this:
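Counter screen for cytotoxicity under metabolic activation: rat liver microsomes and NADPH, 0.5 mg/mL final each, added with compounds to p53RE-bla HCT-116 cells; 16 h at 37 C, then ATP luminescence read.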
For orientation: qHTS replaces the single test concentration by a dilution series.

The nature of experiment [8]: p53 small molecule agonists, cell-based qHTS assay: qHTS cell viability counter screen (AID 1963581). Further: nearly all actives have a fitted effect of over 45% in size. In outline:
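Counter screen read by CellTiter-Glo luminescence (ATP content, 30 min at room temperature), run in the same wells as the beta-lactamase reporter read. HCT-116 p53RE-bla cells saw compounds for 16 h at 37 C.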

For experiment [9], the target named is 5-hydroxytryptamine receptor 2A (Homo sapiens) (UniProt P28223). As to the kind of experiment: 5-hydroxytryptamine receptor 2A (HTR2A) small molecule antagonists, cell-based qHTS assay (AID 1963586). Further: nearly all actives have a fitted effect of over 45% in size. In outline: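 CHO cells stably expressing human HTR2A were plated for 18 h at 37 C, then loaded with calcium dye for 1 h. Compounds were preincubated 5 min at room temperature before DOI (4 nM solution) was added. Kinetic fluorescence was read for 3 min.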

Experiment [10] has the same target. As to the kind of experiment: 5-hydroxytryptamine receptor 2A (HTR2A) small molecule agonists, cell-based qHTS assay (AID 1963587). Further: nearly all actives have a fitted effect of over 30% in size. In outline: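 HTR2A-CHO cells, plated 18 h at 37 C/5% CO2, dye-loaded 1 h at 37 C; compounds in DMSO added by pin tool (agonist mode). Intracellular calcium flux read as kinetic fluorescence on FDSS over 2 min at 1 s intervals.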

Experiment [11] has as its target Muscarinic acetylcholine receptor M1 (Homo sapiens) (UniProt P11229). Nature of the experiment: Cholinergic receptor muscarinic 1 (CHRM1) small molecule antagonists, cell-based qHTS assay (AID 1963588). Further: nearly all actives have a fitted effect of over 40% in size. In short, it runs like this: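 Compounds were tested at 15 concentrations in three independent runs. Dye-loaded CHRM1-CHO cells were exposed 5 min at room temperature before stimulation by acetylcholine added at 50nM. Intracellular calcium was read kinetically on FDSS for 3 min.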

Experiment [12] shares this target. As to the kind of experiment: Cholinergic receptor muscarinic 1 (CHRM1) small molecule agonists, cell-based qHTS assay (AID 1963589). Further: nearly all actives have a fitted effect of over 35% in size. In short, it runs like this: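 Agonist-mode calcium-flux screen: compounds at 15 concentrations, three independent runs, were pin-transferred onto dye-loaded human CHRM1-CHO cells. Fluorescence was then recorded kinetically every second over minutes.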

A short description of experiment [13]: cAMP Responsive Elements (CRE) small molecule agonists, cell-based qHTS assay (AID 1963590). In short, it runs like this:
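Agonist mode: compound added to CRE-bla HEK 293T cells (2,000/well, 18 h after plating) for 3 h at 37 C/5% CO2. Reporter activity detected via FRET beta-lactamase substrate, 2 h room-temperature loading.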

A short description of experiment [14]: cAMP Responsive Elements (CRE) small molecule antagonists, cell-based qHTS assay (AID 1963591; active means well fitted inhibition curve with a large enough effect in the signal ratio in the repeat runs, not every such curve was filed as active; the % refers to the signal ratio). In short, it runs like this:
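Antagonist mode: compounds are added alongside the adenylyl cyclase activator NKH477 (0.25 uM final) to CRE-bla HEK293T cells for 3 h. LiveBLAzer FRET substrate, 2 h at room temperature, reports bla expression.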

Experiment [15] has as its target Beta-2 adrenergic receptor (Homo sapiens) (UniProt P07550). Nature of the experiment: Adrenergic beta2 receptor (ADRB2) small molecule antagonists, cell-based qHTS assay (AID 1963592). Further: nearly all actives have a fitted effect of over 50% in size. Further: potency means the concentration at half of the fitted maximal effect. In outline: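 Assay format: CHO-ADRB2 cells, 18-20hr seeding at 37C/5% CO2, then compound plus 1nM isoproterenol agonist mix for 0.5hr RT. Homogeneous time-resolved fluorescence cAMP detection after 1hr, expressed as 665/615 nm ratio.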

Experiment [16] shares this target. Nature of the experiment: Adrenergic beta2 receptor (ADRB2) small molecule agonists, cell-based qHTS assay (AID 1963593).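 Further: CHO cells stably overexpressing human ADRB2.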 In outline: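 CHO cells stably over-expressing ADRB2 were plated overnight at 37C, then dosed with compounds plus a stimulation mix containing 100uM IBMX and 25uM Ro-20-1724 for 0.5hr at room temperature. cAMP was measured by HTRF competition, 1hr.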

For experiment [17], the target named is D(2) dopamine receptor (Homo sapiens) (UniProt P14416). As to the kind of experiment: Dopamine D2 receptor (DRD2) small molecule agonists, cell-based qHTS assay (AID 1963594). Further: nearly all actives have a fitted effect of over 35% in size. In outline: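 HEK293 cells stably expressing DRD2 were cultured 24 h at 37 C, then given Ro20-1724 (0.1 mM final) and compounds for 10 min at room temperature. NKH477 (200nM) was then added for 30 min. cAMP was read by HTRF.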

Experiment [18] has the same target. Nature of the experiment: Dopamine D2 receptor (DRD2) small molecule antagonists, cell-based qHTS assay (AID 1963595; active means well fitted inhibition curve with a large enough effect in the signal ratio in the repeat runs, with a control signal flat; the % refers to the signal ratio). In outline:
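Readout: HTRF cAMP, cAMP-d2 competing with cellular cAMP for anti-cAMP cryptate, read after 1 h. Cells: DRD2-HEK293. Conditions: 0.1 mM Ro20-1724, 12 nM quinpirole, 200 nM NKH477, 30 min RT.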

Sequence of Beta-2 adrenergic receptor (Homo sapiens) (P07550 whole entry, looked up): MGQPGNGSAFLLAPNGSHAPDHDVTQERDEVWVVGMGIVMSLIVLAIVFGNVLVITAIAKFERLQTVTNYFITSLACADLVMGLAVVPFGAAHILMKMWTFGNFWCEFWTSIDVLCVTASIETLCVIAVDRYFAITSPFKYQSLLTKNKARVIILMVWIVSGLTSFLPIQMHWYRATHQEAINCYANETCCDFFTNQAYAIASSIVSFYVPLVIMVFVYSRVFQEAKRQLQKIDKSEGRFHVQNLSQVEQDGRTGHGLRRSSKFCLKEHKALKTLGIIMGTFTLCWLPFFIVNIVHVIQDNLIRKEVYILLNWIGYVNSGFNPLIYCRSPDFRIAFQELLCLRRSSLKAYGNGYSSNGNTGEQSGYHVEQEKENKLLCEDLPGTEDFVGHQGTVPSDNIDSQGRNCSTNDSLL
Sequence of KiSS-1 receptor (Homo sapiens) (Q969F8 whole entry, looked up): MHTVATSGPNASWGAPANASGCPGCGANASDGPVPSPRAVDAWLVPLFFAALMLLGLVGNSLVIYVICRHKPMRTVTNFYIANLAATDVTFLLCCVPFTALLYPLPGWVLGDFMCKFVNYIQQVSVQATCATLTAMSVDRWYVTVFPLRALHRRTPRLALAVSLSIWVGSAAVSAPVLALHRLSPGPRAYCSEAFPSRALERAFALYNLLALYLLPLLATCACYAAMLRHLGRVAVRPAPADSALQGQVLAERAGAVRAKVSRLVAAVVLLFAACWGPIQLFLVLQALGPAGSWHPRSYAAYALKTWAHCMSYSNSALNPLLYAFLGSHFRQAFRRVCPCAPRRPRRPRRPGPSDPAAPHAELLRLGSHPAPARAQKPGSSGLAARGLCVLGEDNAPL
Sequence of 5-hydroxytryptamine receptor 2A (Homo sapiens) (P28223 whole entry, looked up): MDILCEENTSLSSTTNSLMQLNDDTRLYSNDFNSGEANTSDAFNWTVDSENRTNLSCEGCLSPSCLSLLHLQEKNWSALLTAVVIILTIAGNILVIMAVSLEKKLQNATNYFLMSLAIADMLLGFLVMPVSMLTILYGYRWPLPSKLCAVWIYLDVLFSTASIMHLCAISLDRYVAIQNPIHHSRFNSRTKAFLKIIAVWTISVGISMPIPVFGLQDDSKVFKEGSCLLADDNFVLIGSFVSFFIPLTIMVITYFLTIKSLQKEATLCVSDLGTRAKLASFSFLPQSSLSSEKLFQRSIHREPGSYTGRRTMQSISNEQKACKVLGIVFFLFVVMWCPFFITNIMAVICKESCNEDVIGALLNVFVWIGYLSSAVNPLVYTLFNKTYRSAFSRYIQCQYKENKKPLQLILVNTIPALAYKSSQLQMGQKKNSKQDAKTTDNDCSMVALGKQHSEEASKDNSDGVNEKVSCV
Sequence of D(2) dopamine receptor (Homo sapiens) (P14416 whole entry, looked up): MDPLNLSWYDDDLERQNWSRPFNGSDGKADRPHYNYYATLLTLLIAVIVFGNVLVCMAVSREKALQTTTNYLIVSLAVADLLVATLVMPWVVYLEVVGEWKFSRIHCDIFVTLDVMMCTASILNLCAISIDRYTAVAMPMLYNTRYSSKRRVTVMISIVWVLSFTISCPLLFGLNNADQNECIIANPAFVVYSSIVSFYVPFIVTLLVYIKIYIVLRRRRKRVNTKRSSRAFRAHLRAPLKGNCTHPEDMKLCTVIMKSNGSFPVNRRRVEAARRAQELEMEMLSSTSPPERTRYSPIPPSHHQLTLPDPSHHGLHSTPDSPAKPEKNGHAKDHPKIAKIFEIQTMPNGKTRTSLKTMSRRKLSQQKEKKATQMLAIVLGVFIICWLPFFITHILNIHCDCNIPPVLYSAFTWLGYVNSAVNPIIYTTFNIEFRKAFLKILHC
Sequence of Muscarinic acetylcholine receptor M1 (Homo sapiens) (P11229 whole entry, looked up): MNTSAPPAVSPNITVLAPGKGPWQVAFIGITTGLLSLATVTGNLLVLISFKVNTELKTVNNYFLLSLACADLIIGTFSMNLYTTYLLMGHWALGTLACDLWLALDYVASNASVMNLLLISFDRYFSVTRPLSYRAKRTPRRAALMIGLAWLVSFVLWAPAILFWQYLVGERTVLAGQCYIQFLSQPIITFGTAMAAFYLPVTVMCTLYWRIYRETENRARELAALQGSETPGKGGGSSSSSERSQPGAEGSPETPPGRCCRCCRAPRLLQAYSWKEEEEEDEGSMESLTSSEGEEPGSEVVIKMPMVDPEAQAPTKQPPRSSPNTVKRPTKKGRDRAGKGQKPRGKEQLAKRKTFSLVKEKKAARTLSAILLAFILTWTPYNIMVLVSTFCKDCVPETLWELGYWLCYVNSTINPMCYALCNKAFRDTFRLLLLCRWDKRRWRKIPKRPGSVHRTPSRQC
Sequence of Gonadotropin-releasing hormone receptor (Homo sapiens) (P30968 whole entry, looked up): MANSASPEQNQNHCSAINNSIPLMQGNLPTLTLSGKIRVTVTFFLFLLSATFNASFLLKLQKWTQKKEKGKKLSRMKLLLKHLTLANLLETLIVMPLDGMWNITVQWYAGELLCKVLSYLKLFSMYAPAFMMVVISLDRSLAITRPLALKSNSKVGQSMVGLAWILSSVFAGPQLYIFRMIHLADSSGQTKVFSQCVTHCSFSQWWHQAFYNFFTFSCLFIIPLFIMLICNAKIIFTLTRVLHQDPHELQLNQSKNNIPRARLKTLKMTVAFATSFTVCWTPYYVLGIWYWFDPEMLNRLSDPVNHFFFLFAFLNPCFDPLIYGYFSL

With `COC(=O)CC(=O)C(C)(C)C`, the Potency entry in experiment [1], in [2], in experiment [3], in experiment [4], in experiment [5] and in [6] was “inactive” in each case. The Potency entry in experiment [7], in experiment [8], in experiment [9], in experiment [10], in experiment [11] and in [12] was “inactive” throughout. In addition, the Potency entry in [13], in experiment [14], in experiment [15], in [16], in [17] and in experiment [18] was “inactive” in each case.
With `CC1(C)C(=O)N(Cl)C(=O)N1Br`, the Potency result in experiment [1], in [2], in experiment [3], in [4], in [5] and in experiment [6] was “inactive” each time. For the same compound, the Potency result in [7], in experiment [8], in [9], in experiment [10], in experiment [11] and in experiment [12] was “inactive” in each case. For the same compound, the Potency result in experiment [13], in experiment [14], in experiment [15], in [16], in [17] and in experiment [18] was “inactive” each time.
As for `NCCCN(CCO)CCO`, the Potency entry in experiment [1], in experiment [2], in experiment [3], in experiment [4], in experiment [5] and in [6] was “inactive” each time. The Potency entry in experiment [7], in experiment [8], in experiment [9], in experiment [10], in [11] and in experiment [12] was “inactive” each time. Moreover, the Potency entry in [13], in [14], in experiment [16], in experiment [17] and in experiment [18] was “inactive” in each case. In addition, the Potency in [15] was 0.217 µM (active).
In the case of `COP(=O)(O)OP(=O)(O)OC`, the Potency result in [1], in experiment [3], in [4], in experiment [5], in experiment [6] and in [7] was “inactive” each time. Moreover, the Potency entry in [8], in experiment [9], in [10], in [11], in [12] and in experiment [13] was “inactive” each time. For the same compound, the Potency result in [14], in [15] and in experiment [18] was “inactive” each time. In addition, in [2], the Potency is 24.3 µM (active).
As for `COC(C)=O`, the Potency entry in experiment [1], in experiment [2], in experiment [3], in experiment [4], in experiment [5] and in [6] was “inactive” throughout. Also, the Potency entry in experiment [7], in [8], in experiment [9], in [10], in experiment [11] and in experiment [12] was “inactive” throughout. The Potency entry in experiment [13], in experiment [14], in experiment [15] and in [17] was “inactive” in each case.
As for `CC/C=C\CC/C=C/CO`, the Potency entry in [1], in [2], in experiment [3], in experiment [4], in experiment [5] and in experiment [6] was “inactive” in each case. The Potency entry in [7], in [8], in experiment [9], in experiment [10], in experiment [11] and in experiment [12] was “inactive” throughout. Also, the Potency result in experiment [13], in experiment [14], in experiment [15], in [17] and in experiment [18] was “inactive” throughout.
Regarding `BrCc1cccc(Oc2ccccc2)c1`, the Potency entry in experiment [1], in [2], in experiment [3], in experiment [4], in [5] and in [6] was “inactive” each time. The Potency entry in [7], in [8], in experiment [9], in experiment [10], in experiment [11] and in experiment [12] was “inactive” throughout. Besides, the Potency result in [13], in [14], in experiment [15], in [17] and in experiment [18] was “inactive” throughout.
On to `C=C(C)C(=O)OCC`, for which the Potency result in [1], in experiment [2], in experiment [3], in experiment [4], in experiment [5] and in experiment [6] was “inactive” in each case. The Potency result in experiment [7], in experiment [8], in [9], in [10], in experiment [11] and in [12] was “inactive” in each case. The Potency result in [13], in experiment [14], in experiment [15], in experiment [17] and in experiment [18] was “inactive” throughout.
